From PubChem BioAssay (NCI)
About 83,000 compounds went through this panel and 20% of them were active in at least one assay; those are over-represented in the sample as a whole.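 Values shown are percent growth following 48 h exposure of cells in 96-well plates to a single concentration of compound; below 10 was considered active.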 The source made the active and inactive calls.

System: HL-60(TB) leukemia
Assay: NCI-60 one-dose screen, 48 h (100 = growth as untreated, 0 = no growth, -100 = all killed)
Conditions: 10 µM unless noted

| SMILES | growth |
| --- | --- |
| Cc1ccc(C2CC(c3ccc(S(=O)(=O)NCCNc4nc(Nc5ccc(F)cc5)nc(N(C)C)n4)cc3)=Nc3c(N)nc(N)nc3N2)cc1 (stereo unspecified) | -10.4% (active) |
| O=C(Nc1cccc(C(F)(F)F)c1)c1cncc(C#Cc2cnc3ccc(N4CCOCC4)nn23)c1 | -33% (active) |
| CN1CCN(c2ccc(C(=O)/C=C/c3ccc(C#N)cc3)cc2)CC1 | 65.1% (inactive) |
| CN1C(=O)C(O)(CC(=O)c2cc3ccccc3oc2=O)c2ccccc21 (stereo unspecified) | 84.4% (inactive) |
| Nc1nnc(CS(=O)(=O)c2ccccc2)s1 | 105% (inactive) |
| COc1ccc(-c2cc(C(=O)N=Nc3c(O)[nH]c4ccc(Cl)cc34)c3ccccc3n2)cc1OC | 109% (inactive) |
